Screening data (PubChem BioAssay)
GFP derepression: qHTS Assay for Epigenetic Modulators. mouse C127i GFP locus derepression, cytometry, 30 h. Potency, µM (top dose mostly 46.1 µM), without a hit: at the highest dose GFP derepression (activation). hit rate 0.09% among 68,000; further: % of control where 0% means no effect
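Locus derepression in mouse mammary C127i cells whose integrated CMV-GFP reporter is normally silent; GFP expression after 30 h compound treatment was quantified by counting fluorescent cells.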
HBB splice mod: qHTS Assay for Modulators of Hemoglobin Beta Chain Splicing; AID 925, 2007; hit rate 0.06% among 65,000; Potency, µM (highest dose often 46.1 µM), without a hit: at the highest dose activation, hits mostly activators; HBB splicing reporter cell assay, activation; EGFP reporter with mutant IVS2-654 intron; response scale: normalised to 500 nM splice-correcting PNA; further: potency means the concentration at half of the fitted maximal effect; 0% is about no effect
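HeLa cells stably expressing EGFP interrupted by mutant beta-globin intron 2 (IVS2-654), 500/well in 2% FCS. Treated with compound for 2 days at 37C. Splicing correction scored as total well GFP intensity (488 nm excitation, 500-520 nm emission); 500 nM antisense PNA served as control.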
Tau fil binding: qHTS Assay for Tau Filament Binding; recombinant tau filaments, thioflavin S fluorescence, 15 h; filaments grown with octadecylsulfate alongside compound; hit rate 2% among 71,000; Potency, µM (series often up to 57.1 µM), inactives show top-dose activity change, negative = inhibition; Microtubule-associated protein tau (Homo sapiens), P10636; AID 596, 2007;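 further: potency means the concentration at half of the fitted maximal effect; on the % scale 0 is the no-effect control and ±100 the full control effect; actives lower thioflavin S fluorescence by blocking filaments or displacing dye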
Target sequence (P10636 whole entry, looked up): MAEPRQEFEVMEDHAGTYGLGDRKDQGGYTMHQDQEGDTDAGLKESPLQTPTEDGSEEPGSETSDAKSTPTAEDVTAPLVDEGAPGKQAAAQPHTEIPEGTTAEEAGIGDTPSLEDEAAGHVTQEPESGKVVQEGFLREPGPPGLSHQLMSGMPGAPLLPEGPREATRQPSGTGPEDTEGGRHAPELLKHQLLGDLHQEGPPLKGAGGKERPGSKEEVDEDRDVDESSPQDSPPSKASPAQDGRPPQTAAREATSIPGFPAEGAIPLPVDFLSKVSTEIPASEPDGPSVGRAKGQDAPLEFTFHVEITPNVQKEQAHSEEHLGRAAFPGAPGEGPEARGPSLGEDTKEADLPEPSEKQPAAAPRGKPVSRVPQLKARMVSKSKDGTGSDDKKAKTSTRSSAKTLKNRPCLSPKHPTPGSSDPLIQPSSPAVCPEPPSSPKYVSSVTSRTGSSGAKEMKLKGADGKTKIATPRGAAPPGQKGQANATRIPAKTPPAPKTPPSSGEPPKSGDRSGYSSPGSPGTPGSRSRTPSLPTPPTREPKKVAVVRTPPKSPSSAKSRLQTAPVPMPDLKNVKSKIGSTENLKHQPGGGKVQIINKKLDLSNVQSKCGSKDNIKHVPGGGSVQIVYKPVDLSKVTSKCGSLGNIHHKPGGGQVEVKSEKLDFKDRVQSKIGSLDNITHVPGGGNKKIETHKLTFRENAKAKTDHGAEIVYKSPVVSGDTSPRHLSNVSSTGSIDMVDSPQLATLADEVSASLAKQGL
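Assay mix: 1 uM His-tagged tau, 30 uM sodium octadecylsulfate, thioflavine S dye in HEPES/NaCl/DTT buffer. Compound is added prior to the inducer. Fluorescence after 15 h at 37 C.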
15-hLO inh: qHTS Assay for Inhibitors of 15-hLO (15-human lipoxygenase); Polyunsaturated fatty acid lipoxygenase ALOX15 (Homo sapiens), P16050; purified 15hLO-1, xylenol orange hydroperoxide absorbance; Potency, µM (series often up to 57.1 µM), inactives show at the highest dose activity change, negative = inhibition, most hits filed as inhibitors; hit rate 1.4% among 74,000; AID 887, 2007; further: potency means the concentration at half of the fitted maximal effect; on the % scale 0 is the no-effect control and ±100 the full control effect; nearly all actives have a fitted effect of over 55% in size
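Hydroperoxide formed from arachidonic acid (50 uM) by purified human 15hLO-1 (40 nM) oxidizes ferrous iron, and the ferric-xylenol orange complex is read at 573 versus 405 nm. Compounds were preincubated 15 min; reaction ran 6 min at room temperature.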
Ub-GFP proteasome: Ubiquitin-GFP Assay. Ubiquitin-GFP reporter cells, proteasome inhibition, GFP fluorescence; response scale: untreated = 0%, 10 µM MG-132 = 100%. Potency, µM (titrated, usually from 45.9 µM), without a hit: at the top dose activation (GFP accumulation), usual class: activators. 67,000 tested, under 10 active; active means well fitted activation curve with a large enough effect, not every such curve was filed as active; inconclusive means small, poorly fitted or top-dose-only effect, or another doubt; inactive means no such curve, though single readings can be large or run the other way; further: potency means the concentration at half of the fitted maximal effect
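U2OS cells stably expressing ubiquitin(G76V)-GFP, seeded overnight in 0.5% FBS medium, were exposed to compounds (qHTS, 46 uM to 2.9 nM) for 4 hr at 37 °C. GFP-positive cells were counted by laser cytometry (488 ex/515 em), normalized between basal and 10 uM MG-132.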
15-hLO-2 inh: qHTS Assay for Inhibitors of 15-hLO-2 (15-human lipoxygenase 2); Polyunsaturated fatty acid lipoxygenase ALOX15B (Homo sapiens), O15296; purified 15hLO-2, xylenol orange hydroperoxide absorbance; Potency, µM (doses to about 57.1 µM), for the others: top-dose activity change, negative = inhibition, most hits filed as inhibitors; hit rate 0.56% among 110,000; AID 881, 2007; further: potency means the concentration at half of the fitted maximal effect; on the % scale 0 is the no-effect control and ±100 the full control effect; nearly all actives have a fitted effect of over 60% in size
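Screening format was qHTS against 50 nM purified 15hLO-2 in Hepes pH 7.5 with detergent. Activity follows hydroperoxide formation from 45 uM arachidonic acid, measured as 573:405 nm absorbance ratio of the ferric-xylenol orange complex.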
Active calls of the source: *; i = inactive; ? = inconclusive; · = no result given; [ ] = remark or other dose. Hits are enriched below; roughly 2.3% of the tested compounds scored in any of these assays. Unless noted, the call rests on the fitted dose curve; in most records, active means well fitted curve in the direction sought with a large enough effect; inconclusive means small, poorly fitted or top-dose-only effect, or another doubt; inactive means no such curve, though single readings can be large; an effect the other way counts as inactive or inconclusive.

SMILES	GFP derepression	HBB splice mod	Tau fil binding	15-hLO inh	Ub-GFP proteasome	15-hLO-2 inh
COc1cccc(-c2nccc(NCc3ccc(OC)cc3OC)n2)c1	-3%[9.22 µM]	-1%	-7%	-6%	-3%	41%
COc1ccc2noc3c2c1C(=O)c1ccccc1-3	2%	-1%[9.22 µM]	i	?	22%	·
CCOC(=O)C1=C(N)n2c(s/c(=C\c3ccco3)c2=O)=C(C(=O)OCC)C1c1ccco1 (centres undefined)	6%	2%[57.5 µM]	16µM*	-23%	-5%	?
C[C@@H](/C=C\c1cccc(Oc2ccc(F)cc2)c1)N(O)C(N)=O	-1%	0%	?	10µM*	0%	-23%
C/C=C\C1=C(CO)C(=O)[C@@H]2OC2C1=O (some centres undefined)	·	3%[9.22 µM]	·	?	·	·
Cc1cc(NC(=O)CCCC(=O)N(CC(=O)NC2CCCCC2)c2ccccc2)no1	0%	0%[57.5 µM]	5%	25µM*	-3%	6%
O=C1S/C(=C/c2ccc(N3CCOCC3)o2)C(=O)N1Cc1ccc(F)cc1	·	·	·	·	·	1.3µM*
CC1CN(c2c(F)c(N)c3c(=O)c(C(=O)O)cn(C4CC4)c3c2F)CC(C)N1 (centres undefined)	·	·	·	·	·	9%[0.0915 µM]
CCCCCCCCCCCCCCC/C=C\[C@H](O)[C@@H](NC(=O)CCCCCCCCCCCCC)OC (tested in a mixture with another compound)	1%	-1%	4%	-28%	0%	-17%
O=C(O)c1nc(-c2ccccc2)[nH]c1C(=O)O	-5%[9.22 µM]	2%[9.22 µM]	-10%[11.4 µM]	-4%[11.4 µM]	3%[9.17 µM]	0%[11.4 µM]
O=C(O)c1cccc(Cl)c1Cl	·	1%	-1%	-3%	·	-4%
CCOc1ccc2c(c1)c1nnc(SCC3CCCO3)nc1n2C (centres undefined)	0%	·	32µM*	1%	0%	-1%
CN(Cc1cc(C(C)(C)C)cc(Br)c1O)Cc1cc(C(C)(C)C)cc(Br)c1O	-2%[9.22 µM]	1%[9.22 µM]	0%[11.4 µM]	-3%[11.4 µM]	-1%[9.17 µM]	3%[11.4 µM]
CCS(=O)(=O)Nc1c(C(=O)OC)[nH]c2ccccc12	0%	2%	-6%	3%	15%	-4%
N#Cc1c(C(F)(F)F)cc(-c2ccc(Cl)c(Cl)c2)nc1SCCN1CCOCC1	·	·	·	·	·	18%
Cc1ccc(C(=O)CCNc2cccc(Br)c2)o1	-2%	1%	-10%	13µM*	-3%	-3%
COc1cc(N)ccc1Cc1ccc(N)cc1OC	2%	0%	25µM*	-2%	-1%	-4%
CC(N)CN (centres undefined)	·	0%	6%	-1%	·	-4%
CCOC(=O)c1cnc2c(C(F)(F)F)cccc2c1N1CCOCC1	?	-1%	16µM*	-26%	-8%	-4%
Cc1cc2cc(CNC(=O)c3ccc4c(c3)OCO4)ccc2n1C	6%	-1%	?	20µM*	9%	6%[2.29 µM]
CC(=O)OC1CCC23CC1(C)CCC2C(C)(C)CC3OC(C)=O (centres undefined)	·	·	·	6%	·	0%
CCOC(=O)COc1ccc(C(=O)c2ccccc2)c(O)c1	-1%	0%[57.5 µM]	-7%	-5%	-1%	-3%
Clc1ccc2c(N3CCCC3)ccnc2c1	5%	0%	20µM*	20µM*	5%	8%
O=C(Nc1ccc2nc(-c3ccco3)[nH]c2c1)c1cccs1	3%	2%	20µM*	-27%	-7%	·
COc1ccc(CCn2c(=N)c(C#N)cc3c(=O)n4ccccc4nc32)cc1	2%[20.6 µM]	·	·	·	·	·
SMILES	GFP derepression	HBB splice mod	Tau fil binding	15-hLO inh	Ub-GFP proteasome	15-hLO-2 inh
COC(=O)c1ccccc1NS(=O)(=O)c1ccc2c3c(cccc13)C(=O)N2	1%	-1%	16µM*	-12%	0%	-11%
CCc1ccc2oc(-c3cc(N)ccc3O)nc2c1	-3%	1%[57.5 µM]	25µM*	?	2%	?
Nc1cc(N)c(OCC(F)(F)F)cc1OCC(F)(F)F	2%	-1%[57.5 µM]	16µM*	?	-4%	6%
O=c1c2c([nH]c3ccccc13)C(=C1CCCC1)CC2	·	·	·	20µM*	·	-14%
CC(C)(C)CC(C)(C)c1ccc(O)c(CN2CCN(CCC#N)CC2)c1	·	·	·	·	·	40%
c1ccc(-c2ccc(N3CCCC4(CCNCC4)C3)cc2)cc1	0%[9.22 µM]	-1%	3.2µM*	-17%	-12%	6%
CC(=O)[C@H](CC(C)C)NC(=O)[C@@H](CC(C)C)NC(=O)[C@H](CC(C)C)NC(=O)OCc1ccccc1	5%	·	?	-8%[25.6 µM]	0.79µM*	-9%
Cc1ccc2c(c1)N(C(=O)CSc1nncn1C)C(C)(C)c1ssc(=S)c1-2	0%	·	16µM*	?	1%	?
CN(C)c1ccc(NC(=O)c2ccc(COc3cccc(Cl)c3)o2)cc1	-1%	-1%	7.9µM*	-12%	8%	-7%
CC(C)COC(=O)c1cc(-c2ccc(/C=N/n3cnnc3)o2)ccc1Cl	3%	2%	25µM*	3%	0%	-1%
COc1ccc2[nH]cc(CCNc3ccnc(-c4ccccc4C)n3)c2c1	0%[9.22 µM]	1%	16µM*	?	-5%	13%
Clc1ccc(-c2ccc(-c3nn4c(-c5ccco5)nnc4s3)o2)cc1	-3%	0%	25µM*	16µM*	1%	·
Clc1ccc(-c2nnc3sc(-c4ccccn4)nn23)cc1	11%	3%[0.369 µM]	1%	2%	4%	-6%
O=C(Nc1ccccc1)c1nnsc1S(=O)c1ccc(Cl)cc1 (centres undefined)	·	·	·	·	·	1.3µM*
O=Nc1ccc(NO)cc1	·	-1%	-29%	-3%	·	-5%
CC(=O)NC(CC(C)C)C(=O)NC(Cc1ccccc1)C(N)=O (centres undefined)	0%	2%[57.5 µM]	0%	10%	-1%	-5%
CCC(C)n1cnc2c(c1=O)c1nc3ccccc3nc1n2Cc1ccccc1OC (centres undefined)	-7%	-1%[57.5 µM]	4µM*	0%	-5%	-15%
COc1cc(C2c3c(oc4ccc(C)cc4c3=O)C(=O)N2c2cc(C)ccn2)cc(OC)c1OC (centres undefined)	2%	0%[57.5 µM]	-11%	9%	0%	-1%
Nc1ccc(C(=O)Nc2nc3ccccc3s2)cc1	·	·	·	·	·	6%
Cc1ccc(NC(=O)CN2C(=O)S/C(=C\c3cc(C)n(C)c3C)C2=O)cc1	·	·	·	·	·	16µM*
O=c1c(-c2cccs2)nc2cnc(N3CCNCC3)nc2n1CCc1ccccc1	2%[9.22 µM]	0%	i	-6%	-9%	-1%
O=C(CSc1nnc(-c2ccccc2)o1)N1CCN(c2ccccc2)CC1	0%	0%	10µM*	?	-4%	5%[2.29 µM]
